“And” between values parts separate entries of the source, which are not always exact repeats. Equal values may be shown once. Unmarked numbers belong to inactive results. Records with an inconclusive call do not appear. The source made the active and inactive calls. Unless noted, the call rests on the fitted dose curve; in most records, active means well fitted curve in the direction sought with a large enough effect in the repeat runs; inconclusive means weak or mixed curves; inactive means no such curve, though single readings can be large; an effect the other way counts as inactive or inconclusive.

A short description of assay [1]: qHTS assay for small molecules that induce genotoxicity in human embryonic kidney cells expressing luciferase-tagged ATAD5 (AID 651632). Further: nearly all actives have a fitted effect of over 15% in size. The method in brief:
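ATAD5-luc HEK293T, 2,000 cells/well; cpd or DMSO pin-transferred; 16 hr, 37C/5% CO2; Amplite 30 min RT; luminescence.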
For orientation: In qHTS, concentration-response curves come from the screen itself.

A short description of assay [2]: qHTS assay for small molecule disruptors of the mitochondrial membrane potential (AID 720635). Further: potency means the concentration at half of the fitted maximal effect. The method in brief: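 HepG2 cells exposed to compound 1 hr at 37C, then Mito-MPS dye 30 min. Ratio read of aggregate (540/590 nm) versus monomer (490/535 nm) fluorescence.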
Assay [3] in a line: qHTS assay to test for compound auto fluorescence at 590 nm (red) in HepG2 cells (AID 720674). The method in brief: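 HepG2 cells, 2,000 per well in MEM with 10% FBS, attached overnight at 37 C, then got 23 nL compound or DMSO. After 1 hr at 37 C, 5% CO2, red fluorescence was read at 540/590 nm against Rose Bengal sodium as reference.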
Assay [4] in a line: qHTS assay to test for compound auto fluorescence at 535 nm (green) in HepG2 cells (AID 720675).
Assay [5] can be described thus: qHTS assay to test for compound auto fluorescence at 460 nm (blue) in HEK293 cells (AID 720678). In a few lines:
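HEK293 cells (2,000/well, medium with 10% dialyzed FBS) attached 4-5 hr, then exposed to compound overnight at 37C, 5% CO2. Blue fluorescence read at 405/460 nm, with triamterene as reference fluorophore.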

Assay [6] in a line: qHTS assay to test for compound auto fluorescence at 590 nm (red) in HEK293 cells (AID 720679). The method in brief: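 HEK293 cells (2,000/well, 10% dialyzed FBS) attached 4-5 hr, then dosed with compound or DMSO and incubated overnight at 37C, 5% CO2. Red fluorescence read at 540/590 nm, Rose Bengal sodium as reference fluorophore.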
Assay [7] is described as follows: qHTS assay to test for compound auto fluorescence at 535 nm (green) in HEK293 cells (AID 720680).
Assay [8] in a line: qHTS assay to test for compound auto fluorescence at 460 nm (blue) in HEK293 cell free culture (AID 720681). In a few lines:
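Compounds were added to cell-free DMEM with 10% FBS and fluorescence read directly. The blue channel used 405 nm excitation and 460 nm emission, with triamterene as the reference fluorophore.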

Assay [9] in a line: qHTS assay to test for compound auto fluorescence at 590 nm (red) in HEK293 cell free culture (AID 720683). The method in brief:
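Cell-free wells of DMEM with 10% FBS received compound, and intrinsic fluorescence was read at excitation/emission 540/590 nm. Values expressed as equivalence to Rose Bengal sodium.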

The nature of assay [10]: qHTS assay to test for compound auto fluorescence at 590 nm (red) in HepG2 cell free culture (AID 720684). In a few lines:
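Compound was pinned into wells holding MEM with 10% FBS and no cells, and red fluorescence was read at Ex/Em 540/590 nm. Signal is expressed as auto fluorescence equivalency relative to Rose Bengal sodium.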

A short description of assay [11]: qHTS assay to test for compound auto fluorescence at 460 nm (blue) in HepG2 cell free culture (AID 720685). The method in brief: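 Compound (23 nL) or DMSO pinned into cell-free MEM with 10% FBS; blue fluorescence read at 405/460 nm excitation/emission, expressed as auto-fluorescence equivalency to triamterene.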
Assay [12] in a line: qHTS assay to test for compound auto fluorescence at 535 nm (green) in HepG2 cell free culture (AID 720686).
A short description of assay [13]: qHTS assay to test for compound auto fluorescence at 460 nm (blue) in HepG2 cells (AID 720687). The method in brief:
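HepG2 cells in MEM with 10% FBS, attached overnight at 37 C, were exposed to compound or DMSO for 1 hr at 37 C, 5% CO2. Blue fluorescence was read at 405/460 nm, with triamterene as reference fluorophore.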

The nature of assay [14]: qHTS assay for small molecule disruptors of the mitochondrial membrane potential - cell viability (AID 720634; calls by dose curve; further: nearly all actives have a fitted effect of over 20% in size; further: potency means the concentration at half of the fitted maximal effect). The method in brief:
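Cells: HepG2, 2,000/well, attached overnight. Compound 1 hr, 37 C/5% CO2. +m-MPI dye, +CellTiter-Glo 30 min RT. Readout: luminescence (ATP).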

Assay [15] in a line: qHTS assay to test for compound auto fluorescence at 535 nm (green) in HEK293 cell free culture (AID 720682). In a few lines: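 Green-label autofluorescence (485 nm excitation, 535 nm emission) measured on compound added to cell-free culture medium (DMEM, 10% FBS). Output is expressed relative to fluorescein.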
Assay [16] can be described thus: qHTS assay for small molecule agonists of the p53 signaling pathway - cell viability (AID 651633; calls by dose curve;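 further: p53RE-bla HCT reporter cells with a stable beta-lactamase p53 reporter; series mostly up to about 83 µM; nearly all actives have a fitted effect of over 30% in size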). The method in brief:
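p53RE-bla cells were treated with compound for 16 hours at 37 C. Cytotoxicity was then measured as CellTiter-Glo luminescence after 30 min at room temperature.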

Assay [17] can be described thus: qHTS assay for small molecules that induce genotoxicity in human embryonic kidney cells expressing luciferase-tagged ATAD5 - cell viability (AID 651634; calls by dose curve; further: nearly all actives have a fitted effect of over 25% in size; further: potency means the concentration at half of the fitted maximal effect). The method in brief: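 Fluorescence from CellTiter-Fluor, reporting protease activity within live cells, served as the viability read-out. HEK293T cells carrying luciferase-tagged ATAD5 had been treated with compound for 15.5 hr at 37C.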

Assay [18] has as its target Glucocorticoid receptor (Homo sapiens) (UniProt P04150). Nature of the assay: qHTS assay to identify small molecule agonists of the glucocorticoid receptor (GR) signaling pathway (AID 720691; active means well fitted activation curve with a large enough effect in the signal ratio in the repeat runs, not every such curve was filed as active; the % refers to the signal ratio). The method in brief: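 Fluorescence intensity from LiveBLAzer B/G FRET substrate (2 h, room temperature) reports beta-lactamase expression driven by the glucocorticoid response element in GR-bla HeLa cells after 18 h compound exposure at 37 C.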

The target is the same in assay [19]. In words: qHTS assay to identify small molecule antagonists of the glucocorticoid receptor (GR) signaling pathway (AID 720692; active means well fitted inhibition curve with a large enough effect in the signal ratio in the repeat runs, not every such curve was filed as active; the % refers to the signal ratio). The method in brief:
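HeLa GR-bla cells; cmpd + dex 5 nM final, 18 h 37 C; LiveBLAzer B/G FRET substrate 2 h RT; fluorescence intensity read. Antagonist mode, qHTS.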
On the % scale 0 is the no-effect control and ±100 the full control effect.

Sequence of Glucocorticoid receptor (Homo sapiens) (P04150 whole entry, looked up): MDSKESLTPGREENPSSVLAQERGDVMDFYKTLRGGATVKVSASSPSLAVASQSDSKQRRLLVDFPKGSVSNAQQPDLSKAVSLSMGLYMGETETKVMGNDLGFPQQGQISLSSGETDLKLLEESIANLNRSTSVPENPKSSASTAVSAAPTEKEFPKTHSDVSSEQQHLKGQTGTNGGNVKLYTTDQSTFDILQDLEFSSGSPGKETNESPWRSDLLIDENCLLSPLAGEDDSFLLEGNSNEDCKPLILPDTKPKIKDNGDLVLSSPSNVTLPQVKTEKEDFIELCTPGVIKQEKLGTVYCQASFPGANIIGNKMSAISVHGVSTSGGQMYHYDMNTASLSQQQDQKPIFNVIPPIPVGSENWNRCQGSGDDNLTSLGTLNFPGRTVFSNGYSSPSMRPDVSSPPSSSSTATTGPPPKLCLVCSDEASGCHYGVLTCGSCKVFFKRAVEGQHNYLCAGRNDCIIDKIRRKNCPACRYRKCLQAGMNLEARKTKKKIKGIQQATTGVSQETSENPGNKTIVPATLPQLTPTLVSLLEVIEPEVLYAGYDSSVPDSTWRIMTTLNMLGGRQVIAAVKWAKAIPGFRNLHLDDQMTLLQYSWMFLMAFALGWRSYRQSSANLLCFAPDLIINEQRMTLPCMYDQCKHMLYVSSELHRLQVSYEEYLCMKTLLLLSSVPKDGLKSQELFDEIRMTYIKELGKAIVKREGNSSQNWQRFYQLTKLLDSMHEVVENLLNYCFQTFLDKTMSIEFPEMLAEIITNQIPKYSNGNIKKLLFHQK

As to `O=C(Nc1ccc2[nH]ccc2c1)c1cc2cc(F)ccc2n1Cc1cccc(F)c1`, the Potency result in assay [1], in [5], in [8], in [11] and in [13] was “inactive” each time. For the same compound, in [2], the Potency was 0.686 µM (active). The outcome in assay [3], in assay [4], in assay [6], in [7], in assay [9] and in [10] was inactive. Besides, in assay [12], the call was inactive.
As for `CCCOCC(=Nc1ccc(Cl)cc1C(F)(F)F)n1ccnc1`, the Potency entry in [1], in [8], in [11] and in assay [13] was “inactive” in each case. In addition, the results for the Potency in [14] and in assay [2] were 30.6 µM (active) and 6.11 µM (active), respectively. Further, the outcome in assay [3], in [4], in [6], in [7], in assay [15] and in [9] was inactive. The compound was classed as inactive in [10] and in assay [12].
Regarding `CC(=O)Nc1ccc2c(c1)Cc1ccccc1-2`, the Potency entry in assay [16], in assay [17], in assay [14], in assay [5], in [8] and in assay [13] was “inactive” each time. Moreover, the Potency in assay [2] is 31.1 µM (active). Moreover, the outcome in assay [3], in [4], in [6], in assay [7], in [15] and in [9] was inactive. In addition, the call in assay [10] and in assay [12] was inactive.
Regarding `[Cd+2].[Cl-].[Cl-]`, the Potency in [17] was 1.95 µM (active) and 1.22 µM (active). The outcome in [3], in assay [4], in assay [6], in assay [7], in assay [15] and in assay [9] was inactive. Moreover, the compound was called inactive in assay [10] and in [12]. Moreover, the Potency result in [5], in [8], in [11] and in assay [13] was “inactive” each time.
In the case of `Fc1cccc(Cl)c1CCl`, the Potency result in assay [1], in assay [14], in [5], in assay [8], in [13] and in assay [18] was “inactive” each time. Besides, the compound was classed as inactive in [3], in assay [4], in [6], in assay [7], in assay [15] and in assay [9]. For the same compound, the outcome in assay [10] and in assay [12] was inactive.
For `O=c1[nH]c2ccccc2n1CCCN1CCC(n2c(=O)[nH]c3cc(Cl)ccc32)CC1`, the Potency result in assay [16], in [14], in assay [2], in [5], in assay [13] and in assay [18] was “inactive” in each case. Further, the compound was classed as inactive in assay [3], in assay [4], in [6], in [7], in [15] and in assay [9]. Also, the compound was called inactive in [10] and in assay [12].
With `Clc1ccc(CCC(Cn2ccnc2)Sc2c(Cl)cccc2Cl)cc1` (configuration not stated), the Potency entry in assay [1], in assay [14] and in [19] was “inactive” throughout. Moreover, the fluorescence, relative to Rose Bengal in assay [3] was -0.283% [at 18.6 µM]. The fluorescence, % of fluorescein control in assay [4] is -0.0029% [at 18.6 µM]; in [12], 0.0716% [at 18.6 µM]. Also, the fluorescence, % of triamterene in assay [5] is 0.0582% [at 18.6 µM]. For the same compound, the fluorescence, % of fluorescent control is 0.0698% [at 18.6 µM] in [6], 0.052% [at 18.6 µM] in assay [8], -0.0573% [at 18.6 µM] in assay [9] and -0.0565% [at 18.6 µM] in assay [13]. Moreover, in [7], the fluorescence, % of fluorescein is 0.0661% [at 18.6 µM]. In addition, the activity change in assay [15] was -0.055% [at 18.6 µM]. For the same compound, the fluorescence, % of Rose Bengal in assay [10] is 0.657% [at 18.6 µM].

The values above are taken from PubChem BioAssay (Tox21).
